A short description of test [1]: rapamycin-like changes in RPL19A-GFP expression – cell-based, S. cerevisiae, multiplex flow cytometry, primary screen (AID 1862; in the data active = percent of DMSO control GFP below about 86%;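 note: lower values mimic rapamycin by blocking the RPL19A rise seen in DMSO cells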). The following applies: S. cerevisiae RPL19A-GFP strain, flow cytometry fluorescence, 3 h; at 10 µM; stronger effect = lower value. (In flow cytometry, cells or beads pass a laser one at a time.)
The nature of test [2]: TOR pathway GLN3 branch reporter MEP2-GFP changes – S. cerevisiae, multiplex flow cytometry, primary screen (AID 1867;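 active = GFP response, as percent of the DMSO control, above the screen-wide mean plus 3 SD, about 139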;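 note: median GFP channel fluorescence of barcode-gated MEP2-GFP cells measured by flow cytometry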). The conditions noted are these: S. cerevisiae MEP2-GFP strain, 3 h, at 10 µM, stronger effect = higher value, 100% means same as DMSO wells.
The nature of test [3]: TOR pathway RTG branch CIT2 reporter changes – S. cerevisiae, GFP fusion, multiplex flow cytometry, primary screen (AID 1870;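 active = percent response above a set limit, the screen-wide mean plus 3 SD, cut at about 130% in these data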;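 note: barcoded CIT2-GFP strain pooled with four other GFP strains with rapamycin as positive control; median GFP fluorescence per well over plate mean of DMSO wells so 100% = DMSO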). The conditions noted are these: S. cerevisiae CIT2-GFP expression, 3 h, at 10 µM, stronger effect = higher value.
A short description of test [4]: TOR pathway LAP4-GFP level changes – S. cerevisiae, multiplex flow cytometry, primary screen (AID 1873;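 active = GFP signal, as percent of the solvent control, above the screen mean plus 3 SD, about 149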). The conditions noted are these: S. cerevisiae LAP4-GFP expression, 3 h, at 10 µM, stronger effect = higher value.
The nature of test [5]: yeast AGP1-GFP level changes, GLN3 branch – cell-based, multiplex flow cytometry, S. cerevisiae, primary screen (AID 1887;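 active = GFP signal above the screen-wide mean plus 3 SD, that is over about 124.5% of the solvent control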;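 note: AGP1-GFP fusion strain of S. cerevisiae within a five-strain barcoded multiplex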). The conditions noted are these: 3 h, at 10 µM, stronger effect = higher value.
A short description of test [6]: reduced mouse 2C T cell binding to pMHC/ICAM-1 vesicles – MLPCN validation set, flow cytometry, LFA-1/ICAM-1 modulator project, pilot screen (AID 2523;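 active = response below a set limit, under 55% cells CD8-positive and vesicle-bound, and CD8 cells' 90th-percentile brightness under 279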;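 for vesicle binding response: mean PE anti-B7-1 fluorescence of CD8+ cells relative to row control; 100% = QL9-loaded vesicles with DMSO vehicle in the same plate row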). The conditions noted are these: 2C mouse CD8+ T cells, at 7 µM, stronger effect = lower value; double positive events: measured here: CD8+/vesicle+ event percentage.
Test [7] addresses Integrin beta-1 (Homo sapiens) + Integrin alpha-4 (Homo sapiens) (UniProt P13612+P05556). As to the kind of experiment: alpha4beta1 integrin LIBS antibody binding reduction – U937 cells, HUTS-21 mAb, flow cytometry, validation set, VLA-4 allosteric modulator project, pilot screen (AID 2674;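 active = inhibition above 50%, about 3 SD of the validation set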;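 note: antibody binding induced by the VLA-4 ligand LDV present at three times its Kd; 0% = LDV ligand with antibody and no compound and 100% = antibody without LDV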). The following applies: HUTS-21 LIBS mAb binding, at 6.7 µM, stronger effect = higher value, binding induced by LDV ligand.

A short description of test [8]: calorie-restriction mimetic ROS inhibitors, yeast – validation compound set, pilot screen (AID 2706;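 active = superoxide response below 65% of plate, a cut near 3 SD across the whole screen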;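 note: yeast exposed to compound for one week at 30 degrees C before staining; 100% = mean of all compound wells on the same plate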). The following applies: S. cerevisiae aging, superoxide DHE fluorescence; at 10 µM; stronger effect = lower value.
In test [9] the target is Beta-adrenergic receptor kinase 1 (Homo sapiens) (UniProt P25098). As to the kind of experiment: GRK2 binders displacing RNA aptamer, biochemical, validation, human GRK2, bead flow cytometry (AID 488806;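 active = aptamer binding inhibition above 30%, about 3 SD of noise from non-fluorescent compounds; inactive = inhibition at or below 30%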). The conditions noted are these: bead-bound GRK2, FAM-aptamer displacement, at 10 µM, stronger effect = higher value.
Test [10] has as its target Beta-2 adrenergic receptor (Homo sapiens) (UniProt P07550). Put plainly: agonist-induced loss of surface beta2AR – cell-based, FAP fluorogen, flow cytometry, validation set, pilot screen (AID 504459;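 active = percent response above 42, roughly 3 SD of non-fluorescent test compounds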;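 note: agonist-driven loss of surface beta2AR via internalization measured by FAP dye flow cytometry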). The conditions noted are these: Am2.2-beta2AR cells, at 10 µM, stronger effect = higher value.
The target of test [11] is AP-2 complex subunit beta (Homo sapiens) (UniProt P63010). As to the kind of experiment: beta-arrestin/AP2 interaction blockers – biochemical, validation set, GST-AP2 beads, flow cytometry, pilot screen (AID 504541;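 active = inhibition above 54%, about 3 SD of non-fluorescent compounds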;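 note: AP2 carries R879A mutation and is captured from E. coli lysate; bead-bound FITC arrestin peptide fluorescence measuring arrestin peptide binding to AP2; 0% = DMSO wells and 100% = excess unlabeled arrestin peptide control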). The conditions noted are these: FITC arrestin peptide, at 10 µM, stronger effect = higher value, AP2 beta2 appendage fragment, R879A mutant.
Test [12] is described as follows: cytosolic pH regulators acting via V-ATPase – S. cerevisiae, pHLuorin, HTS validation (AID 504600; in the data active = response above about 15%;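 note: plate controls were DMSO for no effect and reference compound for full effect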). The following applies: V-ATPase proton transport, at 10 µM, stronger effect = higher value.
In test [13] the test system is anti-desmoglein-3 scFv antibody binding to human DSG3. As to the kind of experiment: blockers of pathogenic pemphigus antibody–desmoglein-3 binding – biochemical, validation compound set, bead-based, flow cytometry, pilot screen (AID 588368;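 active = binding below the plate cutoff, the plate median minus 3 SD, with a reading above zero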;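 note: signal is the median channel fluorescence of bead-bound GFP antibody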). The following applies: Protein G beads, DSG3-Fc, scFv-GFP binding, at 10 µM, stronger effect = lower value.
Test [14] can be described thus: Nile Red efflux blockade in pump-expressing yeast – validation compound set, multiplex, phenotypic, pilot screen (AID 588506;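 active = efflux inhibition above 0.42, the validation set average plus 4 SD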;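 note: Nile Red retained in cells so higher fluorescence means more efflux inhibition; 0 = negative control wells and 1 = enniatin B 25 µM full block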). The following applies: S. cerevisiae pump-expressing triplex, Nile Red efflux flow cytometry; at 10 µM; stronger effect = higher value; the pumps come from Candida albicans.
Test [15] has as its target ATP-binding cassette sub-family B member 6 (Homo sapiens) (UniProt Q9NP58). Put plainly: blockers of ABCB6-driven porphyrin uptake – K562-ABCB6 cells, flow cytometry, validation set, pilot screen (AID 588550).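 Note: 0% = DMSO wells and 100% = benzethonium chloride 70 µM positive control.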 The conditions noted are these: K562-ABCB6 porphyrin accumulation, 1 h, at 10 µM, stronger effect = higher value.
A short description of test [16]: AML differentiation inducers, ER-HoxA9 marrow cells – cell-based, GFP/MAC1 double positive, flow cytometry, validation set, primary screen (AID 588685;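 active = differentiation response of at least 50%, scaled between solvent and reference control, from cells with both markers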;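 note: compound exposure lasts four days before antibody staining and flow analysis; 0% = DMSO wells and 100% = 5 µM fulvestrant positive control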). The following applies: stronger effect = higher value, normalized: vehicle 0, fulvestrant 100.

A word on the inhibition: it is the change of the read-out against control, counted positive when it falls.

Results filed as inconclusive are left out. Activity calls are given as the source filed them.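 Rule for the calls, unless noted: active = inhibition above the screen-wide mean plus 3 SD, about 51%; inactive = the rest.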

Sequence of Beta-adrenergic receptor kinase 1 (Homo sapiens) (P25098 whole entry, looked up): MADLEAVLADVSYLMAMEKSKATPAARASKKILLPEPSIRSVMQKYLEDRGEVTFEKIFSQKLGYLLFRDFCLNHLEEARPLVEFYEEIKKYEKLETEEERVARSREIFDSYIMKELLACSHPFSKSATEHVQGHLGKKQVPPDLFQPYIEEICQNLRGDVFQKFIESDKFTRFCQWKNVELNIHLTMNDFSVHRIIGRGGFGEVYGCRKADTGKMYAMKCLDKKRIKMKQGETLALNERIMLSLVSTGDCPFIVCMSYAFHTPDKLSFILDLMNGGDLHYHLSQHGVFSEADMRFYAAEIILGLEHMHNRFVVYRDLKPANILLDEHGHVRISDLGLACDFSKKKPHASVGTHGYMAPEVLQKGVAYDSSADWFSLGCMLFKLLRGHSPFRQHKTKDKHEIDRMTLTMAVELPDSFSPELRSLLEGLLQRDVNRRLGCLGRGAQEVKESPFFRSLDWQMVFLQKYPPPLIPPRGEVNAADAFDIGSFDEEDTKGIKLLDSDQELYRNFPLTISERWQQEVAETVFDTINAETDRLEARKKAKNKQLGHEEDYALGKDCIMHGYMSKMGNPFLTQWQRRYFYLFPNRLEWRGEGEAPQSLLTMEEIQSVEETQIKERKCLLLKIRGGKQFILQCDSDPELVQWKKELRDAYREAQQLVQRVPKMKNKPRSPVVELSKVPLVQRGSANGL
Sequence of ATP-binding cassette sub-family B member 6 (Homo sapiens) (Q9NP58 whole entry, looked up): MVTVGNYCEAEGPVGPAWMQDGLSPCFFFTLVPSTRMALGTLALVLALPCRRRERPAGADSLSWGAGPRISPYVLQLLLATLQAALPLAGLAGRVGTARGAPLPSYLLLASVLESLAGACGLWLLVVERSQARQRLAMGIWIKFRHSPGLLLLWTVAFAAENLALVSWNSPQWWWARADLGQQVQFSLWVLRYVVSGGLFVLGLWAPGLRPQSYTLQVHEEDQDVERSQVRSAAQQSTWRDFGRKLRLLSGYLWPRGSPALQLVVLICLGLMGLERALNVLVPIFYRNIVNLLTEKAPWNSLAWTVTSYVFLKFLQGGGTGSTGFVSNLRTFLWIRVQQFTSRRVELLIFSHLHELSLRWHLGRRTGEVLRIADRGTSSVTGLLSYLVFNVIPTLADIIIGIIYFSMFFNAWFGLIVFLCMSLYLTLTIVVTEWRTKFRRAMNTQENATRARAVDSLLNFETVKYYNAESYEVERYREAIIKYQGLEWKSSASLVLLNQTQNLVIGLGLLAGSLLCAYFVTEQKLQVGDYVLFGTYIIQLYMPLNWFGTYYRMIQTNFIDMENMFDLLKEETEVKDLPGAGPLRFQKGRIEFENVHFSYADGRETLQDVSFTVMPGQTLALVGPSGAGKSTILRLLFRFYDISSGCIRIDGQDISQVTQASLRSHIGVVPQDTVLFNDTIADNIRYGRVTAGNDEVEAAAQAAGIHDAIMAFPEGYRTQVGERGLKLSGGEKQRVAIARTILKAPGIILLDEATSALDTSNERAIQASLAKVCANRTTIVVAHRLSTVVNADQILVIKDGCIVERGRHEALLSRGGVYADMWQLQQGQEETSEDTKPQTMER
Sequence of AP-2 complex subunit beta (Homo sapiens) (P63010 whole entry, looked up, the tested form may be a part, one chain of several): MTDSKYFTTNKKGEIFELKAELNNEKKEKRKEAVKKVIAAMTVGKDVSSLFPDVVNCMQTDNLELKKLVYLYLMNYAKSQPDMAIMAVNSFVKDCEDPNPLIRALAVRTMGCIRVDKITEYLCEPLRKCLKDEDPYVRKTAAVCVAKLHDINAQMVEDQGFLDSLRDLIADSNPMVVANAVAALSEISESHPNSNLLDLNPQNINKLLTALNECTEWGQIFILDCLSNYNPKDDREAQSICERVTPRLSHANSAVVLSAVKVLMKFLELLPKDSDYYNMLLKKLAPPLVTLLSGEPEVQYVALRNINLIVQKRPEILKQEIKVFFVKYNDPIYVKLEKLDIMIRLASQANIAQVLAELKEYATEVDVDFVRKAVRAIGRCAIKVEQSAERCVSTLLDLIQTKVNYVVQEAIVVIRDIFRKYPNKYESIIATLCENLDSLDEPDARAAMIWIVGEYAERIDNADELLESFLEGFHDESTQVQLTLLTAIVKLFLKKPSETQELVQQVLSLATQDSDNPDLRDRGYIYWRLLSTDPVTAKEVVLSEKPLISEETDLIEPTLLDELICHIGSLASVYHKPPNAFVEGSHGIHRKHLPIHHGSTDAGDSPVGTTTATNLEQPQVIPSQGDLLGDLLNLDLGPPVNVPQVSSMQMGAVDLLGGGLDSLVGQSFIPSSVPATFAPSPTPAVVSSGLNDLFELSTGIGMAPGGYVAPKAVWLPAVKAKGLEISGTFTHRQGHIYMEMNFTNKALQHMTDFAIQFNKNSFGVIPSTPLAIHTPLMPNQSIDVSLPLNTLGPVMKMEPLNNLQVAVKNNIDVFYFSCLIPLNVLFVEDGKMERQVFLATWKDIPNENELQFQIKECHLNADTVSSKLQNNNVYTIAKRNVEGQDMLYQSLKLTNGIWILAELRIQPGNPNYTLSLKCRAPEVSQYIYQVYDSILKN
Sequence of Beta-2 adrenergic receptor (Homo sapiens) (P07550 whole entry, looked up): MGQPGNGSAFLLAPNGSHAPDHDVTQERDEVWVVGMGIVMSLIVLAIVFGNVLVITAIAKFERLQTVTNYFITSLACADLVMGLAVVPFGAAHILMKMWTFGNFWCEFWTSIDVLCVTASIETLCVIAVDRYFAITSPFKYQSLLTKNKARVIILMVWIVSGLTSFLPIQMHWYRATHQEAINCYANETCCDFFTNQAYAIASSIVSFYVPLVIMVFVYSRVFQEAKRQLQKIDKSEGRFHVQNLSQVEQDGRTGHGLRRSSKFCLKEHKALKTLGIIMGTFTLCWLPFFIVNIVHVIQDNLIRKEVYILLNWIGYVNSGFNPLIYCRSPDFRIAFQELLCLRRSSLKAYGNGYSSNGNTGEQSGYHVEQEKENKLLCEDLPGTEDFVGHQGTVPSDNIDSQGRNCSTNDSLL
Sequence of Integrin beta-1 (Homo sapiens) + Integrin alpha-4 (Homo sapiens) (P05556 whole entry, looked up): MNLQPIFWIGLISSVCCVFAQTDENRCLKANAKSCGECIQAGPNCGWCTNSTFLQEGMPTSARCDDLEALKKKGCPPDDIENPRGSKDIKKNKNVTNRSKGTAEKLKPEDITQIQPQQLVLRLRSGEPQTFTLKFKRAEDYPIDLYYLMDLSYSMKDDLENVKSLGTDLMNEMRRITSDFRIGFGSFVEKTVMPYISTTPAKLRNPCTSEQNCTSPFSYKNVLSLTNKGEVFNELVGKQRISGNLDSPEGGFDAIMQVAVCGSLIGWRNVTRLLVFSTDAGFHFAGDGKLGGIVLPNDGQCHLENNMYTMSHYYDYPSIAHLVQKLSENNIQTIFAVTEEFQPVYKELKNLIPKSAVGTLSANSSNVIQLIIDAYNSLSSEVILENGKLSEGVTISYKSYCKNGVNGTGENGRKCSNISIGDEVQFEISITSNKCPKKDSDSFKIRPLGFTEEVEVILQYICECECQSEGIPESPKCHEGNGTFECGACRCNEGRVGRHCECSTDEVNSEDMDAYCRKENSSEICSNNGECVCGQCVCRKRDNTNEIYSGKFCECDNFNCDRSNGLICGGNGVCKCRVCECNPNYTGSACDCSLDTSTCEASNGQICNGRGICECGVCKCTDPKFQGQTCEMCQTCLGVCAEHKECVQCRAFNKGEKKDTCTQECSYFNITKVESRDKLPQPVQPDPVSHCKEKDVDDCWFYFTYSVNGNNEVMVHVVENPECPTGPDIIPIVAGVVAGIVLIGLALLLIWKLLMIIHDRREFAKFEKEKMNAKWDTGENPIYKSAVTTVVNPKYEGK
Sequence of Integrin beta-1 (Homo sapiens) + Integrin alpha-4 (Homo sapiens) (P13612 whole entry, looked up): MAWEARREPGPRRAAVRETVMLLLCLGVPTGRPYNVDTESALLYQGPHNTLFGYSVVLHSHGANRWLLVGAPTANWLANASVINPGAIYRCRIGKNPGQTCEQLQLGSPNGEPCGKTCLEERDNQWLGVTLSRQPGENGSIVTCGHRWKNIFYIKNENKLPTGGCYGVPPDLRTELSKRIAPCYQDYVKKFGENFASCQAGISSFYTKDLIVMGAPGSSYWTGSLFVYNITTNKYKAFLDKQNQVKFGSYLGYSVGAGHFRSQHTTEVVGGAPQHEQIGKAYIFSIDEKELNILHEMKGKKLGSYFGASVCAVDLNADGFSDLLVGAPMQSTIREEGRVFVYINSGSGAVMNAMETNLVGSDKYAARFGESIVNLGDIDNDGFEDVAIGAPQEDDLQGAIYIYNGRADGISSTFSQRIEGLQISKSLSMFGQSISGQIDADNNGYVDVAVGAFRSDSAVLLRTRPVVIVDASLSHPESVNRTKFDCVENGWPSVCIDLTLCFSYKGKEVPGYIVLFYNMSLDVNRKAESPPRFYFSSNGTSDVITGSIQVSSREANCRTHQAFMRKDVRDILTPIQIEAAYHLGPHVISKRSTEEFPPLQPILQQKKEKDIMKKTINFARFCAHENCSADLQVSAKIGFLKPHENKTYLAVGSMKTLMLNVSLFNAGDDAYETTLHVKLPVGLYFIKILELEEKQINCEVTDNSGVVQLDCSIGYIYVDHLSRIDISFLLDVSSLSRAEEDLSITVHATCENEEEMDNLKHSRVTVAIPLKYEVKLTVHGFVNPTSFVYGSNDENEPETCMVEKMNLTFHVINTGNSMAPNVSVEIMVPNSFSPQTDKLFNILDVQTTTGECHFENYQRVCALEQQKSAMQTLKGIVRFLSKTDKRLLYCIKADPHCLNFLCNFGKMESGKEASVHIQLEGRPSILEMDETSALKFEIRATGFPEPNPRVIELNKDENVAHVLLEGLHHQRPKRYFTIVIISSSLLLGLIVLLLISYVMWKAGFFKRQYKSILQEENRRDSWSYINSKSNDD

For `Cc1ccc(O)c(CCc2ccccc2)n1`, the percent of DMSO control GFP in [1] was 100% (inactive). Besides, the GFP response vs DMSO is 109% (inactive) in test [2] and 90.7% (inactive) in test [4]. The percent response of DMSO control in [3] is 94.2% (inactive). For the same compound, in [5], the GFP response, % of DMSO is 98.3% (inactive). This compound also registered a double positive events in test [6] of 61.6%. In addition, the vesicle binding response in test [6] was 222% (inactive). Further, the results for the inhibition in test [7], in [11] and in test [15] were -4.6% (inactive), 3.07% (inactive) and 19% (inactive), respectively. In test [8], the superoxide response (% of plate) was 106% (inactive). The aptamer binding inhibition in [9] was 2% (inactive). For the same compound, the response is -1.92% (inactive) in [10] and 0.6% (inactive) in [12]. For the same compound, the binding (% of control) in test [13] was 98.4% (inactive). Besides, the efflux inhibition (fraction of control) in test [14] is -0.04 (inactive). Also, in test [16], the differentiation response is 6.11% (inactive).

`CCOc1cc2c3c(c1)C(C)=CC(C)(C)N3C(=O)C2=O`: in test [1], the percent of DMSO control GFP was 95% (inactive). In addition, the values for the GFP response vs DMSO in [2] and in test [4] were 111% (inactive) and 108% (inactive), respectively. Further, in [3], the percent response of DMSO control is 103% (inactive). Also, in test [5], the GFP response, % of DMSO is 102% (inactive). The same compound registered a double positive events in [6] of 43.2%. Moreover, the vesicle binding response in [6] was 11.7% (active). In addition, the inhibition in test [7] was 35.1% (inactive); in [11], 51.5% (inactive); in test [15] it was 4% (inactive). Besides, the superoxide response (% of plate) in [8] is 108% (inactive). For the same compound, the aptamer binding inhibition in test [9] is 0% (inactive). Besides, the response is 23% (inactive) in test [10] and -5.76% (inactive) in [12]. Further, the binding (% of control) in test [13] is 101% (inactive). In addition, the efflux inhibition (fraction of control) in test [14] was -0.13 (inactive). Also, the differentiation response in test [16] is -0.8% (inactive).

For `COc1ccc2nc(C)cc(Nc3ccccc3O)c2c1`, the percent of DMSO control GFP in [1] was 94.2% (inactive). In addition, the GFP response vs DMSO in test [2] was 108% (inactive); in test [4] it was 115% (inactive). Moreover, in [3], the percent response of DMSO control is 90.1% (inactive). Further, in test [5], the GFP response, % of DMSO is 99.4% (inactive). Besides, the double positive events in test [6] was determined as 58%. The vesicle binding response in test [6] was 120% (inactive). The inhibition was -7.25% (inactive) in test [7], 3.21% (inactive) in test [11] and 9% (inactive) in test [15]. Further, in test [8], the superoxide response (% of plate) was 91.3% (inactive). For the same compound, the aptamer binding inhibition in test [9] was -3% (inactive). Also, the response in test [10] was 7.69% (inactive); in [12] it was 1.21% (inactive). The binding (% of control) in test [13] was 101% (inactive). For the same compound, the efflux inhibition (fraction of control) in [14] is 0.01 (inactive). Besides, the differentiation response in [16] is -20% (inactive).

Take `CCc1nc2ccccc2c(NC(=O)CN2CC(C)CC(C)C2)c1C` (stereo not given): the percent of DMSO control GFP in [1] is 99% (inactive). Also, the results for the GFP response vs DMSO in [2] and in [4] were 105% (inactive) and 90.7% (inactive), respectively. Besides, in test [3], the percent response of DMSO control is 101% (inactive). Moreover, the GFP response, % of DMSO in [5] was 96.2% (inactive). This compound displayed a double positive events in test [6] of 63.1%. The vesicle binding response in test [6] is 179% (inactive). The inhibition is -7.72% (inactive) in [7], -1.11% (inactive) in test [11] and 10% (inactive) in [15]. For the same compound, the superoxide response (% of plate) in test [8] was 105% (inactive). Besides, the aptamer binding inhibition in test [9] was -2% (inactive). In addition, the response in [10] is 0.46% (inactive); in test [12], 9.89% (inactive). For the same compound, in test [13], the binding (% of control) is 93.8% (inactive). Moreover, the efflux inhibition (fraction of control) in test [14] was 0.11 (inactive). For the same compound, the differentiation response in test [16] was 0.24% (inactive).

On to `O=c1c2ccccc2nc2n1CCCN2`, for which the percent of DMSO control GFP in test [1] was 103% (inactive). The GFP response vs DMSO in test [2] was 97.4% (inactive); in [4], 98.2% (inactive). For the same compound, in [3], the percent response of DMSO control was 111% (inactive). For the same compound, in test [5], the GFP response, % of DMSO was 103% (inactive). The double positive events in test [6] is 50.4%. Besides, the vesicle binding response in [6] was 72.9% (active). Further, the inhibition in test [7] was -7.25% (inactive); in test [11], -9.42% (inactive); in test [15] it was 2% (inactive). Besides, the superoxide response (% of plate) in test [8] is 102% (inactive). Besides, the aptamer binding inhibition in [9] was -1% (inactive). For the same compound, the results for the response in test [10] and in test [12] were -10.8% (inactive) and -1.39% (inactive), respectively. Besides, the binding (% of control) in [13] is 102% (inactive). Further, the efflux inhibition (fraction of control) in [14] is -0.1 (inactive). Moreover, the differentiation response in test [16] was -16.8% (inactive).
